Assay in all cases: NCI-60 one-dose screen, 48 h (100 = growth as untreated, 0 = no growth, -100 = all killed)
Conditions in all cases: 10 µM unless noted

For experiment [1], the system named is DU-145 prostate.
Experiment [2] relates to K-562 leukemia.
Experiment [3] relates to MALME-3M melanoma.
Experiment [4] has as its system MDA-MB-231 breast.
The subject of experiment [5] is RXF 393 renal.
The test system of experiment [6] is SF-268 CNS.
For experiment [7], the system named is SF-295 CNS.
For experiment [8], the system named is SF-539 CNS.
Experiment [9] concerns UACC-257 melanoma.
Experiment [10] concerns M14 melanoma.
Experiment [11] has as its system HCT-15 colon.
The test system of experiment [12] is HT29 colon.
Experiment [13] concerns SNB-75 CNS.
Experiment [14] relates to SNB-19 CNS.
Experiment [15] deals with PC-3 prostate.
Experiment [16] deals with SK-MEL-5 melanoma.
Experiment [17] relates to UACC-62 melanoma.
For experiment [18], the system named is LOX IMVI melanoma.
Experiment [19] has as its system SK-MEL-28 melanoma.
In experiment [20] the test system is U251 CNS.

Here are results for 8 compounds from PubChem BioAssay (NCI).

The panel holds about 83,000 compounds, 20% with a hit somewhere; the sample as a whole holds those more often.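 Cell lines were cultured in 96-well plates, exposed to a single compound concentration, and assessed for percent growth 48 hours later.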 Values without a mark were called inactive. Activity calls are given as the source filed them. Rule for the calls: active = growth percent below 10; inactive = the rest.

Take `CN(/C(N)=N/N=C/c1c2ccccc2cc2ccccc12)C1CCCCC1`: the growth is 57.6% in experiment [1]; 12.9% in experiment [2]; 39.8% in [3]; 59.9% in [4]; 48.1% in experiment [5]; 72.4% in [6]. For the same compound, the growth is 45.7% in [7]; 73.9% in experiment [8]; 64.3% in [9]; 37.7% in experiment [10]; 25.5% in experiment [11]; 17.9% in experiment [12]. Moreover, the growth in experiment [13] was 57.2%; in experiment [14], 71.5%; in experiment [15] it was 36.7%; in [16], 12.1%; in experiment [17] it was 47.6%; in [18] it was 31.3%. The growth in experiment [19] was 48.8%.

Regarding `Nc1c(C(=O)Nc2ccccc2C(F)(F)F)sc2nc3c(cc12)CCC3`, the growth is 108% in experiment [1]; 94.4% in [2]; 99.8% in experiment [3]; 92% in [4]; 84.6% in experiment [5]; 106% in experiment [6]. Further, the growth in experiment [7] is 95.1%; in [8] it was 100%; in experiment [9], 101%; in experiment [10] it was 113%; in experiment [11], 97.3%; in [12], 94.3%. Also, the growth in [13] is 97.4%; in experiment [14] it was 98.4%; in experiment [20] it was 93.9%; in experiment [16], 98.6%; in experiment [17], 81%; in experiment [18] it was 110%. Besides, the growth in experiment [19] is 94.5%.

Regarding `CCOC(=O)c1c(NC(=O)c2ccc(Cl)cc2)sc2c(CN(C)C)c(O)ccc12`, the growth in [1] was 82%; in experiment [2], 8.81% (active); in [3], 51.6%; in experiment [4], 56.4%; in experiment [5], 64.2%; in experiment [6] it was 78.5%. Also, the growth in experiment [7] was 83.5%; in experiment [8] it was 56.7%; in experiment [9] it was 2.24% (active); in experiment [10], -18.4% (active); in experiment [11] it was -1.49% (active); in [12], 23%. The growth in experiment [13] is 79.2%; in experiment [14] it was 79.5%; in [20], 54.4%; in experiment [16] it was 87.4%; in experiment [17], 103%; in experiment [18], 60.6%. Also, the growth in experiment [19] was 73.8%.

For the compound `Nc1n[nH]c2ccc([C@H]3[C@@H]4C5CCC(C5)[C@@H]4c4c(ccc5[nH]ncc45)N3S(=O)(=O)C3CC3)cc12` (some centres not stated), the growth in [1] is 17.9%; in experiment [2], 13.6%; in experiment [3] it was 61.4%; in [4], -9.16% (active); in [5], 26.2%; in experiment [6], 37.1%. Besides, the growth in [7] is 12.6%; in experiment [8], -25.5% (active); in experiment [9] it was 63.8%; in experiment [10] it was 7.92% (active); in experiment [11] it was 12.3%; in experiment [12], 9.97% (active). Moreover, the growth in experiment [13] was -10.3% (active); in experiment [14], 23.2%; in [15], 28.3%; in [16] it was -22.4% (active); in [17] it was 32.5%; in experiment [18], 8.72% (active). Besides, in experiment [19], the growth was 52.7%.

As for `COC(CC(F)F)c1cn(S(=O)(=O)c2ccc(C)cc2)c2ccccc12` (configuration not stated), the growth in [1] was 21.3%; in experiment [2] it was 14.5%; in experiment [3] it was 50.9%; in experiment [4] it was 38.2%; in [5], 39.4%; in [6] it was 42%. For the same compound, the growth in experiment [7] was 15%; in [8], 15.7%; in experiment [9], 37.1%; in experiment [10], 7.65% (active); in experiment [11], 20%; in experiment [12], 4.89% (active). Also, the growth is 18.6% in [13]; 29.2% in experiment [14]; 21.3% in experiment [15]; 34.1% in experiment [16]; 32.1% in experiment [17]; 40.7% in [18]. In addition, the growth in experiment [19] is 44.7%.

Consider `COC(=O)c1c(C)nc(C)c2c1C(=O)C(Br)=C(NCc1ccccc1)C2=O`, for which the growth in [1] was 38%; in [2] it was 21%; in [3] it was -75.4% (active); in experiment [4], 14.8%; in [5], 52.4%; in experiment [6], 33%. In addition, the growth in experiment [7] was 30.1%; in experiment [8], 7.13% (active); in [9], -7.87% (active); in experiment [10], 14%; in [11], 11.6%; in experiment [12], 6.01% (active). In addition, the growth is 100% in experiment [13]; 41.7% in experiment [14]; 16.1% in [15]; -96.5% (active) in [16]; -10.8% (active) in experiment [17]; 6.45% (active) in experiment [18]. Also, the growth in [19] was 56.4%.

Regarding `CC(C)COc1nc2c(c(=O)n(C)c(=O)n2C)n1C`, the growth in experiment [1] was 111%; in experiment [2] it was 98%; in experiment [3] it was 121%; in experiment [4], 108%; in experiment [5], 126%; in experiment [6], 98.5%. Besides, the growth in experiment [7] is 112%; in experiment [8], 91.8%; in experiment [9], 67.2%; in [10], 108%; in experiment [11] it was 97%; in experiment [12] it was 99.8%. Further, the growth was 82.4% in [13]; 99.9% in [14]; 101% in experiment [20]; 86.7% in [16]; 93.8% in experiment [17]; 105% in experiment [18]. Also, the growth in experiment [19] is 106%.

For `Cc1ccc(C)n1-c1ccccc1-n1c(C)ccc1C`, the growth is 111% in [1]; 101% in experiment [2]; 120% in experiment [3]; 90.8% in experiment [4]; 109% in experiment [5]; 98.6% in experiment [6]. In addition, the growth in [7] was 92.9%; in experiment [8], 104%; in [9], 103%; in [10], 112%; in experiment [11], 115%; in [12], 103%. The growth is 87.2% in experiment [13]; 108% in [14]; 102% in experiment [20]; 104% in experiment [16]; 87.5% in [17]; 90.9% in [18]. Also, the growth in experiment [19] was 93.6%.
